Experimental data published in the supplement of paper PMC6555819.

Experiments:
Test in all cases: PBM binding z-score (relative to random genomic background probes); higher = stronger binding; sequences stand for … in GC…GCGATTGACAGCGTAGAATGAAGG
[1] = system: FXR:RXRa (NR concentration 270 nM, RXRa partner concentration 90 nM)
In short: (§1)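 Binding buffer was PBS pH 7.4 with 2% milk, 0.02% Triton X-100, 1 mM DTT, 0.2 mg/mL BSA and 0.4 mg/ml salmon testes DNA. In it, ligand-free nuclear receptor dimers were incubated 1 h on custom Agilent 4×180K protein-binding microarrays carrying double-stranded probes. Antibodies against each partner (one per run) detected binding, and z-scores were calculated against random background probes after regression normalization of scanned fluorescence.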

[2] = system: LXRa:RXRa (NR concentration 270 nM, RXRa partner concentration 90 nM)
In short: as §1

[3] = system: LXRa homodimer (NR concentration 270 nM)
In short: as §1

[4] = system: LXRb:RXRa (NR concentration 270 nM, RXRa partner concentration 90 nM)
In short: as §1

[5] = system: LXRb homodimer (NR concentration 270 nM)
In short: as §1

[6] = system: PPARa:RXRa (NR concentration 270 nM, RXRa partner concentration 90 nM)
In short: as §1

[7] = system: PPARg:RXRa (NR concentration 180 nM, RXRa partner concentration 90 nM)
In short: as §1

[8] = system: PPARg:RXRa 270nM:90nM, anti-RXR (NR concentration 270 nM, RXRa partner concentration 90 nM)
In short: as §1

[9] = system: PPARg:RXRa 30nM:10nM, anti-RXR (NR concentration 30 nM, RXRa partner concentration 10 nM)
In short: as §1

[10] = system: PPARg:RXRa 90nM:30nM, anti-RXR (NR concentration 90 nM, RXRa partner concentration 30 nM)
In short: as §1

[11] = system: PPARg:RXRa DBDmut IVT, anti-RXR (DBD mutation: RXRa K156A/R161A, NR concentration 270 nM, RXRa partner concentration 90 nM)
In short: as §1

[12] = system: PPARg:RXRa IVT, anti-PPARg (NR concentration 270 nM, RXRa partner concentration 90 nM)
In short: as §1

[13] = system: PPARg DBDmut:RXRa IVT, anti-PPARg (DBD mutation: PPARg1 K132A/R137A, NR concentration 270 nM, RXRa partner concentration 90 nM)
In short: as §1

[14] = system: PPARg DBDmut IVT, anti-PPARg (DBD mutation: PPARg1 K132A/R137A, NR concentration 270 nM)
In short: as §1

[15] = system: PPARg homodimer (NR concentration 180 nM)
In short: as §1

[16] = system: PXR:RXRa (NR concentration 270 nM, RXRa partner concentration 90 nM)
In short: as §1

[17] = system: PXR homodimer (NR concentration 270 nM)
In short: as §1

[18] = system: RARa:RXR (NR concentration 270 nM, RXRa partner concentration 90 nM)
In short: as §1

[19] = system: RARa homodimer (NR concentration 270 nM)
In short: as §1

[20] = system: RARb:RXRa (NR concentration 270 nM, RXRa partner concentration 90 nM)
In short: as §1

Sequence	PBM binding z-score [1]	PBM binding z-score [2]	PBM binding z-score [3]	PBM binding z-score [4]	PBM binding z-score [5]	PBM binding z-score [6]	PBM binding z-score [7]	PBM binding z-score [8]	PBM binding z-score [9]	PBM binding z-score [10]	PBM binding z-score [11]	PBM binding z-score [12]	PBM binding z-score [13]	PBM binding z-score [14]	PBM binding z-score [15]	PBM binding z-score [16]	PBM binding z-score [17]	PBM binding z-score [18]	PBM binding z-score [19]	PBM binding z-score [20]
TCTATTAGTTGATTAGGGCAAACGAAACAGCGGA	0.336	0.43	0.307	0.724	0.369	0.691	0.317	1.62	3.24	2.29	1.88	1.04	0.889	1.04	0.195	0.343	0.106	0.325	0.996	0.708
CCTACTGGTCCACGAAAGGTCATTGATTCAGTGA	3.9	4.86	5.19	4.6	1.21	4.38	1.3	3.07	0.699	2.22	0.842	1.87	0.736	-0.00763	4.11	5.53	3.24	5.86	2.86	3.95
TCTTGCAGGCCAGAGGGTCACTCAAGAGGTACGG	1.13	1.04	-0.621	1.3	-0.52	2.81	1.99	3.39	2.63	3.38	1.23	1.74	0.108	0.193	1.21	1.65	-0.469	2.21	-0.686	2.44
AGAATGAGGTTACCAAATATCAGGGAAACGCTTG	1.57	2.74	-0.144	1.81	-0.351	3.3	2.58	2.84	1.07	2.04	4.3	3.78	1.63	0.617	0.301	1.05	0.00391	1.77	-0.0256	2.1
CCTACTGTGCCAAGGTCATTGATCAGTCAAAGCA	3.24	3.74	1.67	3.26	0.681	4.05	3.18	3.78	1.24	2.83	3.52	3.07	-0.148	0.41	2.81	3.87	1.91	3.76	1.37	3.28
CGTCCAACGTCATAGGAGGTCAGTGAAGACAGAT	1.79	2.71	0.999	1.63	-0.234	2.09	0.683	0.77	0.184	0.231	0.0965	1.08	0.0644	-0.0605	1.13	2.24	0.731	1.79	0.648	2.14
TCTGCTAGGTCAACGATGGTCAGCTAGTCTGCTA	3.29	2.53	-0.369	1.39	-0.445	3.44	2.46	2.9	1.75	2.53	3.64	4.26	-0.411	-0.961	0.415	1.42	-1.07	2.26	-1.08	4.06
